The values below come from PubChem BioAssay.

Each structure is given as a SMILES string. Activity calls are given as the source filed them.

A short description of assay [1]: E. coli DRC41 culture turbidity changes, primary screen, E. coli filamentation inducer project, strain DRC41, OD650, 48 h (AID 1152).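 Also: E. coli MC1000 strain DRC41 lacking acrAB efflux pump and sulA.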 Conditions: E. coli DRC41 (acrAB sulA), higher = more signal, called active from +8 up or from −8 down.
Assay [2] can be described thus: small-molecule binders of probe aLefty1, primary screen, biochemical, small-molecule microarray, 635/667 nm fluorescence (AID 1153).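 Also: score merges spot fluorescence with signal-to-noise ratio from the scanned slide images.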 Conditions: higher = more signal.
A short description of assay [3]: PSAC antagonists in infected red cells, primary screen, cell-based, P. falciparum Indochina, OD700, 1 h (AID 1154). Conditions: P. falciparum Indochina infected RBC osmotic lysis, higher = more signal, called active from +8 up or from −8 down.
Assay [4] can be described thus: PSAC antagonists in infected red cells, primary screen, cell-based, P. falciparum Indochina, OD700, 2 h (AID 1155).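 Also: lysis reports solute entry through the parasite surface anion channel PSAC; channel blockers reduce lysis of infected cells.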 The conditions noted are these: P. falciparum Indochina infected erythrocytes, osmotic lysis OD700; higher = more signal, called active from +8 up or from −8 down.
A short description of assay [5]: osmotic lysis modulators in infected erythrocytes, primary screen, PSAC antagonist project, cell-based, P. falciparum Indochina, OD700, 3 h (AID 1156). Conditions: higher = more signal, called active from +8 up or from −8 down.
Assay [6] in a line: PSAC antagonists in infected red cells, primary screen, cell-based, P. falciparum Indochina, OD700, 18 h (AID 1157). Conditions: P. falciparum Indochina infected erythrocytes, osmotic lysis OD700, 18 h; higher = more signal, called active from +8 up or from −8 down.
Assay [7] in a line: modulators of S6 phosphorylation in cells, primary screen, cell-based, A549, cytoblot, luminescence, serum-stimulated (AID 1158).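 Also: serum-stimulated A549 lung adenocarcinoma cells; signal is phosphorylated S6 detected by cytoblot immunostaining with HRP secondary.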 The conditions noted are these: A549 phospho-S6 cytoblot, 5 h, higher = more signal.
For assay [8], the target named is NADPH oxidase 2 (Homo sapiens) (UniProt P04839). Description: NOX2-dependent H2O2 signal modulators, primary screen, NOX inhibitor project, cell-based, HEK293-NOX2, PMA-stimulated, Amplex Red fluorescence (AID 1159). Also: test concentration not given here. Conditions: 45 min, higher = more signal, called active from +8 up or from −8 down.
In assay [9] the target is NADPH oxidase 4 (Homo sapiens) (UniProt Q9NPH5). Description: NOX4-dependent H2O2 signal modulators, primary screen, NOX inhibitor project, cell-based, HEK293-NOX4, tetracycline-induced, Amplex Red fluorescence (AID 1160). Conditions: 45 min, higher = more signal, called active from +8 up or from −8 down.
The target in assay [10] is NADPH oxidase 5 (Homo sapiens) (UniProt Q96PH1). Kind of assay: NOX5-dependent H2O2 signal modulators, primary screen, NOX inhibitor project, cell-based, HEK293-NOX5, Amplex Red fluorescence (AID 1161). The conditions noted are these: HEK293-NOX5, ionomycin, 45 min, higher = more signal.
A short description of assay [11]: A549 cell viability effects, profiling panel, calcein-AM fluorescence, 48 h, basal (AID 1162). Also: test concentration not given here. Conditions: higher = more signal.
Assay [12] is described as follows: adipocyte viability effects, profiling panel, cell-based, 3T3-L1 adipocytes, calcein-AM fluorescence, 48 h, basal (AID 1163). Also: test concentration not given here. Conditions: 3T3-L1 adipocytes viability, higher = more signal.
Assay [13] can be described thus: HepG2 cell viability effects, profiling panel, calcein-AM fluorescence, 48 h, basal (AID 1164). Also: test concentration not given here. The conditions noted are these: higher = more signal.
Assay [14] is described as follows: MM1S cell viability effects, profiling panel, calcein-AM fluorescence, 48 h, basal (AID 1165).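 Also: viability of MM1S multiple myeloma cells under basal unstimulated conditions; test concentration not given here.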 Conditions: higher = more signal.
Assay [15] in a line: basal RPMI8226 viability, no added stimulus, profiling panel, cell-based, calcein-AM fluorescence, 48 h, PK04 Diversity Set (AID 1166).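 Also: cells grown under basal conditions without added stimulus; test concentration not given here.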 The conditions noted are these: RPMI8226 myeloma viability, higher = more signal.
A short description of assay [16]: basal HepG2 mitochondrial membrane potential changes, profiling panel, cell-based, JC-1 fluorescence, 24 h, 100 nL compound (AID 1167). Also: test concentration not given here. The conditions noted are these: higher = more signal.
Assay [17] in a line: basal 3T3-L1 adipocyte mitochondrial potential changes, profiling panel, cell-based, JC-1 fluorescence, 3T3-L1 adipocytes, 24 h, 100 nL compound (AID 1168). Also: test concentration not given here. Conditions: JC-1 mitochondrial fluorescence, higher = more signal, called active from +8 up or from −8 down.
A short description of assay [18]: basal RPMI8226 mitochondrial membrane potential changes, profiling panel, cell-based, JC-1 fluorescence, 24 h, 100 nL compound (AID 1169). Also: test concentration not given here. The conditions noted are these: RPMI8226 myeloma, JC-1 mitochondrial potential fluorescence, higher = more signal.
Assay [19] is described as follows: basal MM1S mitochondrial membrane potential changes, profiling panel, cell-based, JC-1 fluorescence, 24 h, 100 nL compound (AID 1170). Also: test concentration not given here. Conditions: higher = more signal.
The nature of assay [20]: A549 lung cancer cell viability effects, profiling panel, resazurin fluorescence, 24 h, PK04 Diversity Set (AID 1171). Also: test concentration not given here. The conditions noted are these: higher = more signal, called active from +8 up or from −8 down. A general note: The colour change of resazurin is a common sign of viable cells or microbes.

Sequence of NADPH oxidase 4 (Homo sapiens) (Q9NPH5 whole entry, looked up): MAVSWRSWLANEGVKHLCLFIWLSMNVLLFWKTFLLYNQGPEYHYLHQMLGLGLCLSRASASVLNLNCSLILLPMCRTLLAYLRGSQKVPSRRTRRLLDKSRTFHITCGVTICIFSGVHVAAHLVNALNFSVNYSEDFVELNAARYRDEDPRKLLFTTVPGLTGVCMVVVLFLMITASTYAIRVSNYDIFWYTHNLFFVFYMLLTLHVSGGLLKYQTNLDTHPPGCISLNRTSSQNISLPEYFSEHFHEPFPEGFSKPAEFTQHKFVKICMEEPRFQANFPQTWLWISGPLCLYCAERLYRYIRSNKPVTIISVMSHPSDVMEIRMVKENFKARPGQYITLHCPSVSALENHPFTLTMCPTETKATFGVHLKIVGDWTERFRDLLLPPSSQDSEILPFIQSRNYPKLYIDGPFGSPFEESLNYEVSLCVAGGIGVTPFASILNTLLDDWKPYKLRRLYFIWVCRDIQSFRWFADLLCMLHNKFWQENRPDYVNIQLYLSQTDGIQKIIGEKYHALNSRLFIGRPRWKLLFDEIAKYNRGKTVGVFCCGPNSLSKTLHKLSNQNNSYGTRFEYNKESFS
Sequence of NADPH oxidase 5 (Homo sapiens) (Q96PH1 whole entry, looked up): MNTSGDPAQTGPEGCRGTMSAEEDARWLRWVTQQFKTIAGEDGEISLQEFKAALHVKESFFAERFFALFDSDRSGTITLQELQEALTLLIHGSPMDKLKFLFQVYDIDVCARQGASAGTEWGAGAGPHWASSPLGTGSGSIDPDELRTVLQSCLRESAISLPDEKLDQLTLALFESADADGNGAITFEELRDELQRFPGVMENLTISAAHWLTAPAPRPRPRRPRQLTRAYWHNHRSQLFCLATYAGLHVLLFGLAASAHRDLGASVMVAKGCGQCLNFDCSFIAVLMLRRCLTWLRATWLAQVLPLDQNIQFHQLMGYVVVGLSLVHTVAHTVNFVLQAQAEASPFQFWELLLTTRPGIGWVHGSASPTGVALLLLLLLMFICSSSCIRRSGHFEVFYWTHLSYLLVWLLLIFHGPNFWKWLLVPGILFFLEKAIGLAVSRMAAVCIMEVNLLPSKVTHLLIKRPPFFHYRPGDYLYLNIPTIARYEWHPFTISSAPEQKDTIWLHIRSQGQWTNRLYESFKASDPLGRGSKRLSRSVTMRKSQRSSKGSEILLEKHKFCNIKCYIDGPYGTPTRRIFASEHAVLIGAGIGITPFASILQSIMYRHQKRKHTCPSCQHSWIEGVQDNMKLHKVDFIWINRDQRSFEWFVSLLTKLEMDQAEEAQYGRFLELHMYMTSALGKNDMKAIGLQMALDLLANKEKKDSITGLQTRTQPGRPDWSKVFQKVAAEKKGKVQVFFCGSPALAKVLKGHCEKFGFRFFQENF
Sequence of NADPH oxidase 2 (Homo sapiens) (P04839 whole entry, looked up): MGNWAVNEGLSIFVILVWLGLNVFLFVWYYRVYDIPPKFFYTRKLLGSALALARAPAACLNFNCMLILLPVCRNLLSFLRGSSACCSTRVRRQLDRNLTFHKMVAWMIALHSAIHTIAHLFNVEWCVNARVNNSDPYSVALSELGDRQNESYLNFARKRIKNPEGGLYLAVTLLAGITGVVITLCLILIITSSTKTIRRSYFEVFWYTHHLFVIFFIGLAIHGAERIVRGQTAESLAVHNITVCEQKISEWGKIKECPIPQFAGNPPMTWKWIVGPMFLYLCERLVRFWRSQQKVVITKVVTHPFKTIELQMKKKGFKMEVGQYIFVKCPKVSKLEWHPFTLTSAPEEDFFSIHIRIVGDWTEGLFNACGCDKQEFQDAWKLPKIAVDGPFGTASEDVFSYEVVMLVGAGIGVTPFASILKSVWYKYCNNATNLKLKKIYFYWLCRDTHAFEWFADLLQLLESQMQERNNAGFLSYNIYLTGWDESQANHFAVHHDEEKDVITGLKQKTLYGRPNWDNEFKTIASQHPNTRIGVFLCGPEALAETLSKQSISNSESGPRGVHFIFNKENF

As to `C=CCOC(=O)[C@@H]1[C@H]2C(=O)O[C@H](c3ccccc3)[C@H](c3ccccc3)N2[C@H](c2ccc(OCCOC(=O)[C@@H]3C[C@@H]4C(=O)N[C@@H](CCCCN(C)C)C(=O)N4[C@@H]3c3ccc(O)cc3)cc2)[C@@]12C(=O)Nc1ccc(I)cc12`, the z-score in assay [1] was -0.193 (inactive); in assay [3] it was -1.43 (inactive); in assay [4], 0.997 (inactive); in [5], 3.77 (inactive); in assay [6], 0.374 (inactive); in assay [7], -0.381. Also, the z-score in [8] was 1.36 (inactive); in assay [9], 0.636 (inactive); in [10], 0.167; in assay [11], -0.303; in assay [12], -0.247; in [13], 0.295. For the same compound, the z-score in [14] was -0.7; in [15], -0.857; in assay [16], -1.93; in assay [17], -0.171 (inactive); in assay [18] it was -0.95; in assay [19], -1.45. Further, the z-score in [20] is 0.417 (inactive). The compound also showed a composite z-score in assay [2] of -0.012.
Consider `C=CC[C@@]1(C(=O)NCc2ccccc2)N=C(c2ccc(OCCCO)cc2)O[C@@H]1c1ccccc1N=[N+]=[N-]`, for which the z-score in assay [1] is -0.304 (inactive); in assay [3] it was 33.3 (active); in assay [4], 31.1 (active); in assay [5], 3.73 (inactive); in assay [6] it was 8.16 (active); in assay [7] it was -0.126. The z-score was -1.88 (inactive) in [8]; 1.29 (inactive) in assay [9]; -0.965 in assay [10]; -0.586 in assay [11]; 0.117 in assay [12]; 0.317 in assay [13]. Further, the z-score in [14] is -1.48; in assay [15] it was -1.26; in assay [16], -0.827; in [17], 0.693 (inactive); in [18], -1; in [19], -0.85. Besides, in [20], the z-score is -0.307 (inactive). Further, the composite z-score in [2] amounted to 0.869.
Consider `COCCOC(=O)N1C(=O)[C@@]2(c3cc(C#CC4=CCCCC4)ccc31)[C@H](C(=O)Nc1nc3ccccc3s1)[C@H]1C(=O)O[C@H](c3ccccc3)[C@H](c3ccccc3)N1[C@@H]2c1ccccc1OCCO`, for which the z-score in assay [1] was 0.687 (inactive); in [3] it was 2.84 (inactive); in assay [4], 0.926 (inactive); in [5] it was -0.0917 (inactive); in assay [6], 0.436 (inactive); in assay [7] it was 1.93. For the same compound, the z-score in assay [8] was 0.102 (inactive); in assay [9] it was 0.056 (inactive); in assay [10], -1.83; in assay [11], -0.812; in assay [12] it was 2.14; in assay [13], -0.789. The z-score was -1.59 in [14]; -2.27 in [15]; -2.7 in assay [16]; -0.2 (inactive) in [17]; -0.849 in assay [18]; -1.29 in assay [19]. For the same compound, the z-score in [20] was 0.163 (inactive). Further, in [2], the composite z-score was determined as 1.43.
For the compound `COc1ccc(C(=O)Nc2ccc(CN3C(=O)[C@@]4(O[C@@H](CCn5cc([C@H](O)c6ccccc6)nn5)[C@H]([Si](C)(C)c5ccc(OC)cc5)[C@H]4C)c4ccccc43)cc2)cc1`, the z-score in assay [1] was -0.203 (inactive); in assay [3] it was 19.8 (active); in [4], 5.6 (inactive); in assay [5] it was 2.08 (inactive); in [6] it was 1.43 (inactive); in assay [7] it was 0.134. Further, the z-score in [8] is 0.295 (inactive); in assay [9], 0.709 (inactive); in assay [10], 2.2; in assay [11], -0.443; in assay [12], -0.196; in [13], -4.62. Moreover, the z-score is -2.72 in assay [14]; -3.02 in assay [15]; 1.73 in assay [16]; 1.17 (inactive) in assay [17]; -1.1 in assay [18]; -2.26 in [19]. For the same compound, the z-score in assay [20] is -1.15 (inactive). This compound also gave a composite z-score in assay [2] of 0.191.
Take `CN(C)CCCNC(=O)[C@@]1(c2ccc([N+](=O)[O-])cc2)CC(=O)N(C2CCCCC2)[C@@H]1c1ccc(CO)cc1I`: the z-score in assay [1] is -2.09 (inactive); in assay [3] it was 14.8 (active); in assay [4], 1.44 (inactive); in assay [5] it was -2.81 (inactive); in [6], 0.037 (inactive); in [7], -1.78. The z-score in assay [8] was -8.16 (active); in assay [9], -2.52 (inactive); in assay [10], 0.205; in assay [11] it was -4.33; in assay [12], 0.184; in assay [13], -5.13. The z-score was -3.86 in assay [14]; -4.36 in assay [15]; -3.14 in [16]; 0.499 (inactive) in assay [17]; -0.952 in assay [18]; -2.31 in assay [19]. In addition, the z-score in [20] was -6.55 (inactive). Moreover, the composite z-score in [2] came to 0.0824.
As to `COCCCNC(=O)[C@@]1(Cc2ccccc2)N=C(c2ccc(OCCCO)cc2)O[C@H]1c1ccccc1`, the z-score in assay [1] was -0.146 (inactive); in assay [3] it was 19.7 (active); in assay [4], 3.35 (inactive); in assay [5], -0.321 (inactive); in assay [6], 0.32 (inactive); in assay [7], -0.628. The z-score in assay [8] was -0.981 (inactive); in assay [9], 1.11 (inactive); in assay [10], 1.86; in assay [11], -0.736; in [12] it was -0.493; in assay [13], -0.104. Further, the z-score in [14] was -1.03; in [15], -0.856; in assay [16], 0.00935; in [17], 0.425 (inactive); in assay [18] it was -1.11; in assay [19] it was -0.314. In addition, the z-score in assay [20] is 1.57 (inactive). This compound displayed a composite z-score in [2] of 0.39.
In the case of `COc1ccc(CCN2C(=O)[C@@]3(Cc4ccccc42)c2ccccc2C(=O)N(Cc2ccccc2C(F)(F)F)[C@H]3c2ccc(CO)cc2)cc1`, the z-score in [1] is -0.262 (inactive); in assay [3], 0.074 (inactive); in [4], -1.13 (inactive); in assay [5] it was -1.87 (inactive); in assay [6], -2.07 (inactive); in assay [7], 1.85. In addition, the z-score in [8] is -1.4 (inactive); in [9] it was -2.08 (inactive); in assay [10], -2.04; in assay [11] it was -0.306; in assay [12] it was 0.885; in assay [13], -0.863. Also, the z-score is 0.122 in assay [14]; -1.57 in assay [15]; -0.739 in [16]; -0.753 (inactive) in assay [17]; 0.923 in assay [18]; -1.59 in assay [19]. Also, in assay [20], the z-score was 0.639 (inactive). In [2], this compound yielded a composite z-score of -0.201.
